Reference: the supplement of paper PMC10849652
Of roughly 7,900 targets only a part is listed; those with a hit were picked by preference. About 0.6% of all pairs of compound and target were hits. Unmarked numbers belong to inactive results.

compound: c1cn2cc(-c3ccc4cn[nH]c4c3)nc(Nc3ccc(N4CCOCC4)cc3)c2n1 [entospletinib]; assay: log2 fold change, soluble protein after heating vs DMSO (PISA); higher = thermal stabilisation; K562 cells, 10 uM, 30 min; active = over 0.2 and 3.5 SD of the protein, either way, in both replicates (recomputed)
In short: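 K562 cells at 2×10^6 cells/mL were treated with 10 μM compound for 30 min. Aliquots were heated for 3 min across 48°C-58°C, pooled, and extracted in PBS with 0.5% NP-40 at 4°C; soluble protein was the supernatant after 21,000xg for 90 min. Soluble protein was quantified by TMTpro 16plex LC-MS/MS with channel sums equalised, and reported as log2 fold change in thermal stability against DMSO controls, with values from duplicates.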

Sequence of UniProt Q86UU1 (Q86UU1 whole entry, looked up): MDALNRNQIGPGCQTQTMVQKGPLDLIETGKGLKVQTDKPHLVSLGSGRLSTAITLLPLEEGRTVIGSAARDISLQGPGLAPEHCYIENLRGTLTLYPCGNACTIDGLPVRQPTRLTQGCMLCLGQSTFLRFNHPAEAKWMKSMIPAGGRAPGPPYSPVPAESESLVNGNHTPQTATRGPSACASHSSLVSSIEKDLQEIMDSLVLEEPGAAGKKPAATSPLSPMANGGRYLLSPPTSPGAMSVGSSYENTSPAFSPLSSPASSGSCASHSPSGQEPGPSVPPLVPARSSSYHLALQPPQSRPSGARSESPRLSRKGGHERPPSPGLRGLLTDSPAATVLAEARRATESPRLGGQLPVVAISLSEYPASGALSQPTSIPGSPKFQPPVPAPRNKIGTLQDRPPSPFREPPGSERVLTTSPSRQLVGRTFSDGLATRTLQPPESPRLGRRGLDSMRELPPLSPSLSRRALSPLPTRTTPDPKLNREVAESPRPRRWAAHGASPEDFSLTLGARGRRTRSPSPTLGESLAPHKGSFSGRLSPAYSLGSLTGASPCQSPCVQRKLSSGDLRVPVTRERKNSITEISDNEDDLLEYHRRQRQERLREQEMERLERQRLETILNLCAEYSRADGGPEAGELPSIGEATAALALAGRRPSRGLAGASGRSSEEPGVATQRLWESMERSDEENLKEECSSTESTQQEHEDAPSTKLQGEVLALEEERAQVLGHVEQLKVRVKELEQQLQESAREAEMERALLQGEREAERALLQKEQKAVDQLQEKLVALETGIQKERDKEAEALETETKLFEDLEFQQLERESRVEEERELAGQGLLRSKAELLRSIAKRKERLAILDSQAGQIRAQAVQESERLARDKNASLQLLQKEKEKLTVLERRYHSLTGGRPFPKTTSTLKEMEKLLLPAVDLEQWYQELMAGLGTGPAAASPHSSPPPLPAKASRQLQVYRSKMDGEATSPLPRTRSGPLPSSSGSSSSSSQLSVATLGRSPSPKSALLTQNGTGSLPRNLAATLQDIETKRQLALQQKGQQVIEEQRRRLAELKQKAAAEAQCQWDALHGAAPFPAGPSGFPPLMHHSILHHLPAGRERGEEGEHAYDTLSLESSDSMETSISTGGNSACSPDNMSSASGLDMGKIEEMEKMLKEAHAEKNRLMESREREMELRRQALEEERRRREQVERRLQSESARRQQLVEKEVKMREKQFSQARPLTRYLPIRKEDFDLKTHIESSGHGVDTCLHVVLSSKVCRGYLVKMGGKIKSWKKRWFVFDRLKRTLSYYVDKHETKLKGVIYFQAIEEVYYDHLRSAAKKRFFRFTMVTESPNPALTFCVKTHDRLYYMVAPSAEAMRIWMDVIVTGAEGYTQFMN
Sequence of UniProt Q9Y5K3 (Q9Y5K3 whole entry, looked up): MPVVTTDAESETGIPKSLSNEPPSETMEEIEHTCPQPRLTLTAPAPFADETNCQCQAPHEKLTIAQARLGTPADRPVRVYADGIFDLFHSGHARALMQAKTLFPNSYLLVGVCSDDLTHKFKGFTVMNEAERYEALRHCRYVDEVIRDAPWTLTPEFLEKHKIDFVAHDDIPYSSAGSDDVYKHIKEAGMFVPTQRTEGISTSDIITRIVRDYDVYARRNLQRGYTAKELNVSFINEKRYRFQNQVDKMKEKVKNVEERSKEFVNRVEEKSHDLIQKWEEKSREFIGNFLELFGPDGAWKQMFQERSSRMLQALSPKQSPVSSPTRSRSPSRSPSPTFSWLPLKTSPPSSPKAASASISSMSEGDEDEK
Sequence of UniProt O00408 (O00408 whole entry, looked up): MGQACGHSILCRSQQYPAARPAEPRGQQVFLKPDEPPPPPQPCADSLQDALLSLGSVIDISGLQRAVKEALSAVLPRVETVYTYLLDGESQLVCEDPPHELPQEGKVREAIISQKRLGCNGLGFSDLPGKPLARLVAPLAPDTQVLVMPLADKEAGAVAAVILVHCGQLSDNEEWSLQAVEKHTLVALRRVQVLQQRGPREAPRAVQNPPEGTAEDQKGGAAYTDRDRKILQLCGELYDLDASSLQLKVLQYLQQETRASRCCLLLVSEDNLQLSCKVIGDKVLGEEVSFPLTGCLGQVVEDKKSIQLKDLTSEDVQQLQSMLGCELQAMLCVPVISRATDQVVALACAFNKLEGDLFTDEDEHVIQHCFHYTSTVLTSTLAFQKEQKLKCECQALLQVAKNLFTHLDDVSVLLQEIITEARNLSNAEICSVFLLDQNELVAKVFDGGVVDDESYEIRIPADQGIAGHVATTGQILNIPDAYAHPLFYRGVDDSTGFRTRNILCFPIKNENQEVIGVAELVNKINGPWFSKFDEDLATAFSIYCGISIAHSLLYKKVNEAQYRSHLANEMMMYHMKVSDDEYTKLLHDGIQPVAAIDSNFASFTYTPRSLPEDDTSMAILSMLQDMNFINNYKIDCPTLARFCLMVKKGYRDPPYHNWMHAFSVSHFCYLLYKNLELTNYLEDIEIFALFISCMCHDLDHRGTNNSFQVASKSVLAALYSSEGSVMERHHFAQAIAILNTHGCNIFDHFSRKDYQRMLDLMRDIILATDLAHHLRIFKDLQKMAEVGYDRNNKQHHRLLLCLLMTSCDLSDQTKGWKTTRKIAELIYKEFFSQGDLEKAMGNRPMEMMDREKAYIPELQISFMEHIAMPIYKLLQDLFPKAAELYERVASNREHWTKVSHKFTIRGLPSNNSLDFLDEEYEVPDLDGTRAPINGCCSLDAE
Sequence of UniProt Q9Y2Y1 (Q9Y2Y1 whole entry, looked up): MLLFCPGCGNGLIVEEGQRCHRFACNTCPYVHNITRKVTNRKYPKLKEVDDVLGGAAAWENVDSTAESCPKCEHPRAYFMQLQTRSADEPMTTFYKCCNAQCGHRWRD
Sequence of UniProt Q8N5Y8 (Q8N5Y8 whole entry, looked up): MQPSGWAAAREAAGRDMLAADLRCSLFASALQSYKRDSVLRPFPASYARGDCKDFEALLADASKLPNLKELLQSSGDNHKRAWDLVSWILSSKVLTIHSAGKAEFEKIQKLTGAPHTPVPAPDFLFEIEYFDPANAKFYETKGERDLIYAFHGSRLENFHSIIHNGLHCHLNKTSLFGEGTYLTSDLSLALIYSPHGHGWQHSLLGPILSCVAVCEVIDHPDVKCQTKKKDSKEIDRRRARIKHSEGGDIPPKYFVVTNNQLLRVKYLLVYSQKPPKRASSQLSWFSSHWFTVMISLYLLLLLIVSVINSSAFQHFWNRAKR
Sequence of UniProt Q5JVF3 (Q5JVF3 whole entry, looked up): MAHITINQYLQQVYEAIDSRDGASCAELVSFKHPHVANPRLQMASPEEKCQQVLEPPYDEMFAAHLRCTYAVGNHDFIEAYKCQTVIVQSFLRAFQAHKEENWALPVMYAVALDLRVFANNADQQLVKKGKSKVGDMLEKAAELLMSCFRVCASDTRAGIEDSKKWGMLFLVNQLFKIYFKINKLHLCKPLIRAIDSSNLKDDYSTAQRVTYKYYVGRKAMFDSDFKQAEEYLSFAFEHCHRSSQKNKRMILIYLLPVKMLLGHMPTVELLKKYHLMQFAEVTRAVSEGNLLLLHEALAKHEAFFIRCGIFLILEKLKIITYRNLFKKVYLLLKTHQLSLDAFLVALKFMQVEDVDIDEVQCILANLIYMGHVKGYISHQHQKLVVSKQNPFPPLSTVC
Sequence of UniProt Q99575 (Q99575 whole entry, looked up): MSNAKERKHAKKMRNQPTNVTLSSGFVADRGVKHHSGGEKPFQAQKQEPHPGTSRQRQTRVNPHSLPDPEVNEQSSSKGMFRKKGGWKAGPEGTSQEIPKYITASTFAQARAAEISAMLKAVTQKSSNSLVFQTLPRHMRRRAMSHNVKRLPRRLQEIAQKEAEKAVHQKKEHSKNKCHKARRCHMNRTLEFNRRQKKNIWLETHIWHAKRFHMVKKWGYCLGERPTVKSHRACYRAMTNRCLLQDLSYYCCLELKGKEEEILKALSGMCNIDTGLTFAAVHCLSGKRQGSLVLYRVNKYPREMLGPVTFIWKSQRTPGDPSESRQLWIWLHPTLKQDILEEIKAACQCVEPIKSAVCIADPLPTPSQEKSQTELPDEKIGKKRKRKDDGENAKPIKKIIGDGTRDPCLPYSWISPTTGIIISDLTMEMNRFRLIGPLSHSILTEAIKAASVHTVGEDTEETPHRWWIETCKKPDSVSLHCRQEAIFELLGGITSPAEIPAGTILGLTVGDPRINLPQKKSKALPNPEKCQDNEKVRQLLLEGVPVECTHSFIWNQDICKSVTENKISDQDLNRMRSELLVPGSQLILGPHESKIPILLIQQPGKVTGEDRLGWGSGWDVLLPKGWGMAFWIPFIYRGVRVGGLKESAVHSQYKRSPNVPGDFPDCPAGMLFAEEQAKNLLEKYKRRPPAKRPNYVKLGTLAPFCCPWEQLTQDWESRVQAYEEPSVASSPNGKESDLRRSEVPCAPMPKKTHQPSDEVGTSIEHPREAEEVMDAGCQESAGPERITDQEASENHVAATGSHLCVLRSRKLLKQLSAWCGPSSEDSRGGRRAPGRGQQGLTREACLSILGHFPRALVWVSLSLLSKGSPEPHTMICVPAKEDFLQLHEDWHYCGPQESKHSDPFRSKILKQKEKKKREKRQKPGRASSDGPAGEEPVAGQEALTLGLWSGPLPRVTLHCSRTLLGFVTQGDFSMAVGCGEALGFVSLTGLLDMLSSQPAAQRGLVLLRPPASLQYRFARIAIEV
Sequence of UniProt Q15365 (Q15365 whole entry, looked up): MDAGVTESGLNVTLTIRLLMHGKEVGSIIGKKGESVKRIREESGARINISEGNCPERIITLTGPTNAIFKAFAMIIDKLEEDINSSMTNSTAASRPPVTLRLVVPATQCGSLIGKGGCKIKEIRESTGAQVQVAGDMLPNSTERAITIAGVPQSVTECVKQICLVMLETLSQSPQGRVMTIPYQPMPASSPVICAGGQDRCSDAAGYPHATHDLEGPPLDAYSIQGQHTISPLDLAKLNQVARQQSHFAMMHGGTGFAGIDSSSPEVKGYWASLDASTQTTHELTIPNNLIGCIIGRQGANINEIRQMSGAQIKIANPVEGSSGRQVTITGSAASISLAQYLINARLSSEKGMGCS

Row | Target | log2 fold change
1 | PRG4 (UniProt Q92954) | -0.006
2 | PNPLA8 (UniProt Q9NP80) | -0.015
3 | PCBP1 (UniProt Q15365) | -0.042
4 | PSMD2 (UniProt Q13200) | -0.002
5 | PELP1 (UniProt Q8IZL8) | -0.041
6 | PNN (UniProt Q9H307) | 0.172
7 | PRPF38A (UniProt Q8NAV1) | 0.036
8 | PMPCB (UniProt O75439) | -0.043
9 | PTPA (UniProt A6PVN8) | -0.004
10 | PARP16 isoform 3 (UniProt Q8N5Y8) | 0.074
11 | PCYT1B (UniProt Q9Y5K3) | 0.057
12 | PCID2 (UniProt Q5JVF3) | 0.014
13 | PIP4K2C (UniProt Q8TBX8) | -0.031
14 | PDE2A (UniProt O00408) | 0.015
15 | POP1 (UniProt Q99575) | 0.027
16 | PPP1R12A (UniProt O14974) | -0.045
17 | POLR2I (UniProt P36954) | 0.306
18 | PPP1R35 (UniProt Q8TAP8) | -0.04
19 | PRKCD (UniProt Q05655) | 0.018
20 | PDS5A (UniProt Q29RF7) | 0.039

Row | Target | log2 fold change
21 | PIGG (UniProt Q5H8A4) | -0.034
22 | PSMB9 (UniProt P28065) | -0.251
23 | PHLDB1 isoform 2 (UniProt Q86UU1) | -0.005
24 | PSD3 (UniProt Q9NYI0) | -0.013
25 | PLCG1 isoform 2 (UniProt P19174) | 0.021
26 | PLA2G15 (UniProt Q8NCC3) | -0.063
27 | QRICH1 (UniProt Q2TAL8) | -0.054
28 | PPIL4 (UniProt Q8WUA2) | 0.035
29 | PARG (UniProt Q86W56) | -0.015
30 | PSMC2 (UniProt P35998) | 0.02
31 | PI4K2B (UniProt Q8TCG2) | -0.005
32 | PSMD8 (UniProt P48556) | 0.012
33 | PTTG1IP (UniProt P53801) | -0.044
34 | PFAS (UniProt O15067) | -0.399 (active)
35 | PATL1 (UniProt Q86TB9) | 0.076
36 | PRKCB isoform 2 (UniProt P05771) | -0.012
37 | POLR3K (UniProt Q9Y2Y1) | 0.113
38 | PIP4K2A (UniProt P48426) | -0.049
39 | PUM1 isoform 3 (UniProt Q14671) | 0.045
